Assay results taken from PubChem BioAssay AID940 (Emory University Molecular Libraries Screening Center, 2007).
Values joined by “and” are separate entries in the source; they are usually repeats but may differ in a detail not shown here. Identical values can stand only once. Among all 260,000 compounds or so, about 2,200 (0.85%) were called active.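 How the source made its calls: active means compounds whose cAMP rise, as percent of the full-agonist control response, exceeds 60; inactive means the rest.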 The entries come from a sample that favours actives as a whole. The source holds several records for some structures; these can differ, active in one and inactive in another.

The compounds below were run against Prostaglandin E2 receptor EP2 subtype (Homo sapiens) (UniProt P43116) (assay: modulation of human EP2 prostaglandin signaling – cell-based, HTRF cAMP, PGE2 stimulation, primary screen (AID 940;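 further: rat C6 glioma line stably carrying human EP2 under a CMV promoter; the protocol text gives 20 µM as final concentration; 100% = response of wells given 1 µM PGE2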)). Conditions: EP2-expressing cells, cAMP HTRF FRET, PGE2 co-stimulation; at 25 µM; stronger effect = higher value.
Chain of Prostaglandin E2 receptor EP2 subtype (Homo sapiens) (P43116 whole entry, looked up): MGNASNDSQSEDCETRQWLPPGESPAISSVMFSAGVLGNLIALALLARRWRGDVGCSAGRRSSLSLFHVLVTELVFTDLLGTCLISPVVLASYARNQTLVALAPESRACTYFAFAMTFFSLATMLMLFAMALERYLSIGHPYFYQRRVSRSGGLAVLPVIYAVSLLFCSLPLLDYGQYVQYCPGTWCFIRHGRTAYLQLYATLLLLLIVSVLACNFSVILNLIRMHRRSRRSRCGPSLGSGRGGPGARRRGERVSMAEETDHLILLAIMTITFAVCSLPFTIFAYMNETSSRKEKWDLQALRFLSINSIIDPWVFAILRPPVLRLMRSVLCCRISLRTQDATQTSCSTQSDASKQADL

Row | SMILES | induction
1 | O=c1cc(N2CCN(Cc3ccccc3)CC2)c(-c2ccccc2)n[nH]1 | -2.25% (inactive)
2 | COC(=O)c1ccc(S(=O)(=O)N(CCO)Cc2ccccc2)n1C | -22.6% (inactive)
3 | O=C(NCC1CCCO1)C(=O)Nc1cc(Cl)cc(Cl)c1 (centres undefined) | -89.4% (inactive)
4 | Cc1cc(C)c2[nH]c(=O)c(CN(Cc3ccco3)C(c3nnnn3C3CCCCC3)C(C)C)cc2c1 (centres undefined) | 25.3% (inactive)
5 | Cc1occc1-c1nnc(SCC(=O)Nc2ccc3c(c2)OCO3)n1Cc1ccco1 | 25.1% (inactive)
6 | COC(=O)C1=C(C)N(C)C(=S)NC1c1ccccc1 (centres undefined) | -3.11% (inactive)
7 | CCCCCCn1c(SCC(=O)c2ccccc2)nc2c1c(=O)[nH]c(=O)n2C | -0.64% (inactive)
8 | COCCCn1c(SCC(=O)Nc2cc(Cl)ccc2OC)nc2sc3c(c2c1=O)CCC3 | -5.26% (inactive)
9 | Cc1cc(NC(=O)CN2CCCC(C)C2)n(-c2nc3ccccc3s2)n1 (centres undefined) | 77.7% (active)
10 | CC1CCCN(CC(=O)N2CCN(C(=O)CN3CCCC(C)C3)CC2)C1 (centres undefined) | -44.2% (inactive)
11 | Cc1ccc2c(c1)C(=O)CC1(CCN(C(=O)N3CCOCC3)CC1)O2 | -15.2% (inactive)
12 | C#CCN(N(C)c1ncc(C(F)(F)F)cc1Cl)S(=O)(=O)c1ccc2ccccc2c1 | 61.4% (active)
13 | C=CCNC(=O)[C@H]1C=CCN1S(=O)(=O)c1ccc(F)cc1 | -8.27% (inactive)
14 | CCn1c(COc2ccc(Br)cc2)nnc1SCC(=O)NCc1ccccc1 | 19.8% (inactive)
15 | COc1cccc(-c2ccc(NS(=O)(=O)c3ccc4c(c3)CCC(=O)N4)cc2)c1 | -97.5% (inactive)
16 | CC(C)n1c(=O)oc2cc(S(=O)(=O)N3CCCC(C(N)=O)C3)ccc21 (centres undefined) | -51.2% (inactive)
17 | Cc1ccc(-c2nsc3c(SCC(=O)N(C)C4CCCCC4)ncnc23)cc1 | 34.6% (inactive)
18 | CCC(=O)OCc1c(C(F)(F)F)nn(C)c1Oc1cccc(C(F)(F)F)c1 | 62.3% (active)
19 | CCN1CCN(c2c(Cl)cccc2NC(=O)c2ccc(Br)o2)CC1 | 74.4% (active)
20 | Cc1nn(CC(=O)Nc2ccc(C#N)cc2)c(C)c1[N+](=O)[O-] | 40.4% (inactive)
21 | CSc1ncnc2sc(C)c(C)c12 | 68.5% (active)
22 | Cc1cc2cc(CN(CCO)C(c3nnnn3CC3CCCO3)C(C)C)c(=O)[nH]c2cc1C (centres undefined) | -0.77% (inactive)
23 | CCOC(=O)N1CCN(CC(=O)Nc2cc(C)nn2-c2nc3ccccc3s2)CC1 | 32.4% (inactive)
24 | COc1ccc(CN(Cc2cn[nH]c2-c2ccc(O)cc2)CC2CCCO2)cc1 (centres undefined) | 18.7% (inactive)

Row | SMILES | induction
25 | O=C(CSc1nnc2c(n1)[nH]c1ccc(F)cc12)Nc1cccc2ccccc12 | -43.9% (inactive)
26 | CCOC(=O)C(=O)Nc1sc(C(=O)Nc2cc(C)ccc2C)c(C)c1C(=O)OC | -1.65% (inactive)
27 | Cc1nc(N)[nH]c(=O)c1Oc1cccc(C(F)(F)F)c1 | 22.3% (inactive)
28 | CC1CCCC(C)N1C(=O)[C@H]1C[C@@H](c2cccs2)NS(=O)(=O)N1C (some centres undefined) | -34.9% (inactive)
29 | Cc1cccc2cc(CN(Cc3cccs3)Cc3nnnn3C3CCCCC3)c(=O)[nH]c12 | 70.9% (active)
30 | O=C(N/N=C/c1ccc(OCc2ccccc2)cc1)c1ccc(O)cc1 | -46.8% (inactive)
31 | O=Cc1ccc(Oc2cccc(C(F)(F)F)c2)nc1 | 16.6% (inactive)
32 | CCc1nn(CC(=O)NC(C)c2ccccn2)c(=O)c2cc3ccsc3n12 (centres undefined) | -14.5% (inactive)
33 | Cc1nn2c(c1-c1ccccc1)N=C(c1ccco1)CC2c1ccccc1 (centres undefined) | 83.8% (active)
34 | CC(C)CCSc1ncnc2c1oc1nc3c(cc12)COC(C)(C)C3 | 29.9% (inactive)
35 | Cn1c(-c2ccc(F)cc2)cnc1SCC(=O)NCc1ccco1 | -17% (inactive) and -3.43% (inactive)
36 | O=C(c1ccn[nH]1)N1CCn2cc(C(F)(F)F)nc2C1 | -3.08% (inactive)
37 | COc1cc(C2NC(=O)NC(C)=C2C(=O)Nc2ccc(C)cc2C)ccc1O (centres undefined) | 5.85% (inactive)
38 | Cc1cnc(C(=O)NC(C)c2nc(-c3ccncc3)n[nH]2)cn1 (centres undefined) | -35.1% (inactive)
39 | Cc1nn(CC(=O)NC2CCCC2)c(=O)c2cc3sccc3n12 | 1.55% (inactive)
40 | Cc1nc(NCCN)c(C#N)c2c1COC(C)(C)C2 | 14.1% (inactive)
41 | COc1ccc(C2CC(c3cccs3)=NN2C(=O)CSc2nnc(N)s2)cc1OC (centres undefined) | -1.37% (inactive)
42 | CCOc1ccc(-c2nnc(-c3ccco3)o2)cc1 | -1.22% (inactive)
43 | COC(=O)c1ccc(S(=O)(=O)NCc2ccccc2)n1C | 70.4% (active)
44 | Nc1cc(-c2ccco2)nn(CC(=O)NCc2ccccc2)c1=O | 4.9% (inactive)
45 | CCOc1ccc(-c2nc(-c3cc4ccccc4[nH]c3=O)no2)cc1 | -8.73% (inactive)
46 | Cc1c(CN(C)C(=O)CSc2nc(-c3cccs3)cc(C(F)(F)F)n2)cnn1C | 9.94% (inactive)
47 | COc1ccc(-c2ccc(SCC(=O)N3c4ccccc4CCc4ccccc43)nn2)cc1OC | 28.9% (inactive)
48 | COc1ccc(S(=O)(=O)NCc2ccc3c(c2)OCO3)c(Cl)c1Cl | -0.88% (inactive)

Row | SMILES | induction
49 | COc1ccccc1N1N=C(c2cccs2)CC1c1ccccc1 (centres undefined) | 38.4% (inactive)
50 | CC1CCCCN1CC(=O)NCc1ccc2c(c1)OCO2 (centres undefined) | 8.14% (inactive)
51 | CS(=O)(=O)N1CCc2cc(C(=O)N3C4CCC3CC(c3ccc(F)cc3)C4)ccc21 (centres undefined) | -36.1% (inactive)
52 | CC(C)n1c(SCC(=O)Nc2ccccc2N2CCCCC2)nc2c1c(=O)n(C)c(=O)n2C | 9.15% (inactive)
53 | COCCNCC(=O)N1CCc2ccccc21 | 10.7% (inactive)
54 | c1ccc(C(c2nnnn2Cc2ccc3c(c2)OCO3)N2CCN(C3CCCCC3)CC2)cc1 (centres undefined) | -64.5% (inactive)
55 | O=c1c2ccccc2c(-c2ccc(F)cc2)nn1-c1ccc(C(F)(F)F)cc1 | 47% (inactive)
56 | COc1ccc(-c2nc(SCC(=O)O)n[nH]2)cc1 | -21.9% (inactive)
57 | COc1cc(-c2nc3cnccn3c2NCC2CCCO2)ccc1O (centres undefined) | -29.6% (inactive)
58 | COc1ccccc1Cc1nnc(NC(=O)c2cnc(SC)nc2)s1 | -0.63% (inactive)
59 | COc1ccccc1NC(=S)N1CCC(NC(=O)C23CC4CC(CC(C4)C2)C3)CC1 | -21% (inactive) and -7.94% (inactive)
60 | COc1ccc(N(C(C)C(=O)N2CCN(C)CC2)S(C)(=O)=O)cc1 (centres undefined) | -14.6% (inactive)
61 | C/C=N/N(c1ccccc1)c1ccccc1 | 64.5% (active)
62 | O=c1[nH]c(CSc2ncc(-c3ccc(F)cc3)n2Cc2ccco2)nc2ccccc12 | 46.2% (inactive) and 68.4% (active)
63 | CCC(C)c1ccc(O)c(/C=N/O)c1 (centres undefined) | 4.26% (inactive)
64 | NC(=O)CNC(=O)C1CCCN(c2ncccn2)C1 (centres undefined) | 14.7% (inactive)
65 | O=C(NCc1ccco1)c1cc2sccc2n1Cc1ccc(F)cc1 | 41.1% (inactive)
66 | c1csc(-c2cn3c(n2)SCC3)c1 | -16.2% (inactive)
67 | OC[C@H]1O[C@@H](n2cnc3c(N[C@H]4CC5CCC4C5)ncnc32)[C@H](O)[C@@H]1O (some centres undefined) | 0.16% (inactive)
68 | CCCc1cc(-c2n[nH]c(=S)n2CC)c2ccccc2n1 | 20.9% (inactive)
69 | O=C(COC(=O)c1cccc(Br)c1)Nc1cccc2c1C(=O)c1ccccc1C2=O | -14.5% (inactive)
70 | CCCC(NC(=O)c1cnc(SC)nc1)c1cccs1 (centres undefined) | -29.9% (inactive)
71 | CCOc1cccc(/C(O)=C2/C(=O)C(=O)N(CCN3CCOCC3)C2c2ccc(C)o2)c1 (centres undefined) | -20% (inactive)
72 | O=C(N1CCC(n2nnc3ccccc3c2=O)CC1)C1(c2ccccc2)CCCC1 | -7.6% (inactive)

Row | SMILES | induction
73 | O=C(Nc1ccccc1N1CCCCC1)c1cccc(F)c1 | 66.7% (active)
74 | CCC(c1nnnn1C1CCCCC1)N(Cc1cccs1)Cc1cc2cc(C)cc(C)c2[nH]c1=O (centres undefined) | 75.2% (active)
75 | CCn1c(Cc2ccccc2)nnc1SCc1nc2ccccc2c(=O)[nH]1 | 2.09% (inactive)
76 | C=CCn1c(=O)c(C(=O)Nc2cccc(C)n2)c(O)c2ccccc21 | 2.07% (inactive)
77 | Cc1cccc(Cn2c(SCCO)nc3c2c(=O)n(C)c(=O)n3C)c1 | 25.1% (inactive)
78 | CNCC(O)c1ccc(O)c(O)c1 (centres undefined) | 68.4% (active)
79 | CC(=O)C1CC(CC(=O)N[C@H](Cn2nnc3ccccc32)C(C)C)C1(C)C (some centres undefined) | -25.1% (inactive)
80 | COc1ccc(C(=O)N2CCc3cc(OC)c(OC)cc3C2c2ccccc2)cc1OC (centres undefined) | 24.2% (inactive)
81 | CCN1CCCC1CN(Cc1cc2cc(OC)c(OC)cc2[nH]c1=O)C(=O)Nc1ccccc1Cl (centres undefined) | -41.6% (inactive)
82 | CCn1c(C)nnc1SCC(=O)Nc1ccc(Br)cc1 | -1.86% (inactive)
83 | COc1cccc(/C(O)=C2/C(=O)C(=O)NC2c2cccs2)c1 (centres undefined) | 4.28% (inactive)
84 | NC(=O)COc1ccc(C23CC4CC(CC(C4)C2)C3)cc1 | 87.8% (active)
85 | CCOc1ccc(NC(=O)CSc2nc(C(C)C)nc3ccccc23)cc1 | 10.4% (inactive)
86 | S=C1Nc2cc(Cl)ccc2Sc2ccccc21 | 11.7% (inactive)
87 | CCC(C)(C)c1ccc(OCC(=O)N(C)C)c(C(C)(C)CC)c1 | 76% (active)
88 | O=C(CN1CCCCC1)N1c2ccccc2Sc2ccc(C(F)(F)F)cc21 | 66.5% (active)
89 | Cc1cc(=O)[nH]c(SCC(N)=O)c1C#N | 24.2% (inactive)
90 | O=C(c1cc2sccc2n1Cc1ccc(F)cc1)N1CCc2ccccc21 | 63% (active)
91 | CCc1cc(-c2n[nH]c(=S)n2CC(C)C)cs1 | -1.28% (inactive)
92 | NC(=S)N/N=C/c1coc2cc(Cl)ccc2c1=O | 5.33% (inactive)
93 | O=C(CN1CCCCCC1)N1c2ccccc2Sc2ccc(C(F)(F)F)cc21 | 41.5% (inactive)
94 | O=C(CCSc1nc(-c2ccc3c(c2)OCO3)cc(C(F)(F)F)n1)NCc1ccncc1 | -33.7% (inactive)
